Screening results from PubChem.
Cl transport mod: modulators of human KCC2 chloride dependent transport; Q9H2X9; KCC2 cells, thallium flux FluoZin-2 fluorescence; B-score of Tl+ flux slope (higher = more flux/activation; lower = inhibition) at 10 µM; hit rate 2.2% among 190,000;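 active means thallium flux slope and its plate-corrected score both differing from the plate sample mean at a set confidence after two filtering rounds, in either direction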;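 further: slope of fluorescence scaled to starting intensity during 10 to 20 s after thallium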
ROMK primary: human ROMK K+ channel modulation, primary screen | P48048 | Tet-inducible ROMK, thallium flux fluorescence; actives lie on both sides | B-score at 10 µM | hit rate 2% among 130,000;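 active means signal ratio slope over the read window, or its plate-corrected B-score, at least 3 SD from the plate mean, either direction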;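 further: B-score of the F/F0 ratio slope over 7 to 12 s after thallium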
WT yeast gro inh: growth inhibition of WT yeast, mitochondrial fusion screen | mitochondrial fusion phenotypic screen, WT strain | AID 1362 | hit rate 2.1% among 190,000 | inhibition, % at 10 µM; in the data active means inhibition above about 58%; tested in S. cerevisiae
m-calpain inh: inhibitors of pig calpain II | AID 1236 | hit rate 0.37% among 220,000 | purified calpain II, fluorogenic peptide substrate, 30 min | inhibition, % at 16 µM;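 active means inhibition above about 50%, limit read from the data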
Lmaj promast: Leishmania major promastigote growth inhibition. Leishmania major promastigotes, resazurin fluorescence viability. inhibition, % at 10 µM. hit rate 9% among 200,000. AID 1063; in the data active means inhibition above about 50%;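 further: promastigotes grown with compound for 44 hours at 28 °C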
A number is an active result; n = inactive; x = no result given. This is a sample that favours compounds with a hit; in the whole collection about 12% have one here.

SMILES	Cl transport mod	ROMK primary	WT yeast gro inh	m-calpain inh	Lmaj promast
CCCC(=O)N1CCN(c2ccc([N+](=O)[O-])c(NC(C)c3ccccc3)c2)CC1 (stereo not drawn)	-4.6	-5.3	n	n	n
OCCCCNCc1ccc(OCc2ccc(Cl)cc2)cc1	n	n	n	n	100.5
O=C1Nc2ccc(Br)cc2C12NNc1ccccc1O2 (stereo not drawn)	n	n	87.6	n	72.9
O=S(=O)(c1ccccc1)N(CC(O)Cn1c2ccccc2c2ccccc21)c1ccccc1 (stereo not drawn)	n	x	n	n	100
CCOC(=O)C1=C(C)NC(=O)NC1c1ccc(OC(=O)c2ccco2)c(OC)c1 (stereo not drawn)	n	x	n	n	n
CCn1c2ccccc2c2cc(/C=N/NC(=O)c3cccc(C)c3)ccc21	x	n	73	n	n
CN(C(=O)/C(N=Nc1cccc(C(F)(F)F)c1)=C(\O)C(F)(F)F)c1ccccc1	x	x	70.2	n	n
Cc1ccc(-c2nc(SCC(=O)Nc3cc(S(=O)(=O)N4CCCCC4)ccc3Cl)n[nH]2)cc1	n	n	n	n	58
CN(C(=S)NC(=O)Cc1ccccc1)c1ccccc1	n	n	n	n	n
COc1ccccc1N1C(=O)C2C(C(=O)c3ccccc3)=NN(c3ccccc3OC)C2C1=O (stereo not drawn)	n	x	x	n	x
COc1ccccc1C(=O)NCC(=O)N/N=C/c1cc(Br)ccc1OCc1ccccc1	n	n	n	n	n
CN1CCN(CCC(=O)N2c3ccccc3Sc3ccc(Cl)cc32)CC1	x	n	n	n	101
Cn1cccc1/C=C1\Cc2ccccc2C1=O	n	n	n	n	n
Cc1cc(C(=O)Nc2nc(-c3ccccn3)cs2)ccc1[N+](=O)[O-]	n	n	62.5	n	100.4
CN1CCCN(Cc2nc(-c3ccc(Cl)cc3)no2)CC1	n	n	n	n	93
CCOC(=O)CSc1n[nH]c(-c2cccnc2)n1	n	n	95.3	n	n
c1ccc(CN2CCN(Cc3nnc(-c4ccccc4)o3)CC2)cc1	n	n	n	n	79.6
N#CCSc1n[nH]c2nc3c(c(=O)n12)C1(CCCC1)Cc1ccccc1-3	-3.5	x	n	n	n
CN(C)C=NC(=O)c1cc(C(=O)c2ccc(C(C)(C)C)cc2)c[nH]1	n	n	n	n	n
NC(=O)c1ccsc1NC(=O)COC(=O)Cc1cccc2ccccc12	n	n	78.3	n	n
COc1cc(OC)c(S(=O)(=O)Nc2ccccc2N2CCOCC2)cc1NC(C)=O	n	n	n	n	n
N/C(=N\OC(=O)C12CC3CC(CC(C3)C1)C2)c1ccccc1	x	x	87	n	n
O=C(NCC(c1cccnc1)N1CCN(c2ccc(F)cc2)CC1)OCc1ccccc1 (stereo not drawn)	x	n	n	n	99.2
CC(C(=O)Nc1cccnc1)c1ccc([N+](=O)[O-])cc1 (stereo not drawn)	n	n	n	n	n
COc1ccc(OC)c(/C=N/N(C)c2ccccc2)c1	n	x	n	n	60
SMILES	Cl transport mod	ROMK primary	WT yeast gro inh	m-calpain inh	Lmaj promast
CC(=O)Nc1ccc(S(=O)(=O)Nc2nc3ccccc3nc2N2CCCCCC2)cc1	n	x	n	n	n
CC1CN(S(=O)(=O)c2cccc(C(=O)Nc3ccc4c(c3)CCC4)c2)CC(C)O1 (stereo not drawn)	n	n	n	n	85
CC(=O)NCCC(=O)N1CCc2c([nH]c3ccccc23)C1c1cccc(Cl)c1 (stereo not drawn)	n	n	n	n	n
COc1ccc2nc(SCC(=O)Nc3ccccc3)[nH]c2c1	x	n	n	n	n
O=C(Oc1cccc(C(=S)N2CCCCC2)c1)c1ccccc1	n	n	60.1	n	n
COc1cc(/C=C/c2nnc3c4ccccc4ncn23)cc(OC)c1OC	n	x	n	n	n
c1ccc2c(c1)OCCOCCOc1ccccc1OCCOCCO2	x	n	n	n	n
CC1(C)CC(=O)C2=C(C1)NC(Nc1nc3ccccc3o1)=NC21CCCCC1	x	n	n	n	59.3
Cc1ccc(O)c(CP(=O)(c2ccccc2)c2ccccc2)c1	n	x	n	n	84
O=C(c1ccc(Cn2c(=S)[nH]c3ccc(Br)cc3c2=O)cc1)N1CCN(C2CCCCC2)CC1	n	n	73	n	n
Cc1nn(C(=O)C2CC2)c(C)c1Sc1ccc(Cl)cc1	n	x	79	n	n
CCc1ccc(Nc2nnc(SCC(=O)N(C)CC(=O)Nc3ccccc3CC)s2)cc1	n	n	n	n	73.5
COc1cc2c(C(=O)NCc3ccc(C)o3)cn(CC(C)C)c(=O)c2cc1OC	x	n	74.5	n	n
Cc1cc(C)cc(OCC(O)CN2C(=O)NC(C)(C)C2=O)c1 (stereo not drawn)	x	x	n	n	n
COc1ccccc1NS(=O)(=O)c1cc(NC(=O)C2CCC2)ccc1N1CCCCC1	n	x	x	n	x
CCCCn1c(SCC(=O)NCc2ccco2)nc2ccccc2c1=O	9.1	n	n	n	n
O=C(OCc1nnc(-c2ccccc2)o1)C1CCN(S(=O)(=O)c2cccs2)CC1	x	n	n	n	n
O=C(O)c1ccccc1C(=O)NCCc1c(C(=O)O)[nH]c2ccc(Cl)cc12	n	x	x	n	x
